Measurements reported in PubChem BioAssay (Tox21).
Records with an inconclusive call do not appear. A call without a number means that no potency is given here. Active and inactive are the calls of the source. The call rests on the fitted dose curve; in most records, active means well fitted cell-killing curve with a large enough effect in the repeat runs; inconclusive means weak or mixed curves, or effect the other way; inactive means flat fitted curve, though single readings scatter.

Experiments:
[1] = cAMP Responsive Elements (CRE) small molecule antagonists, cell-based qHTS assay: qHTS cell viability counter screen (AID 2060913); conditions: CRE-bla HEK293T viability, CellTiter-Glo luminescence, 5 h; series mostly up to 92.4 µM; further: nearly all actives have a fitted effect of over 40% in size
Summary of the method: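 Cytotoxicity counter screen multiplexed with the CRE-bla antagonist read: HEK293T cells in DMEM with dialyzed FBS and 25 mM HEPES were treated 3 hrs under 0.25 uM final NKH477, then viability measured by CellTiter-Glo luminescence.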

[2] = cAMP Responsive Elements (CRE) small molecule agonists, cell-based qHTS assay: qHTS cell viability counter screen (AID 2060914); conditions: CRE-bla HEK293T viability, CellTiter-Glo luminescence, 5 h; series mostly up to 92.4 µM;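 further: viability read after 3 h of compound exposure; nearly all actives have a fitted effect of over 50% in size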
Summary of the method: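 HEK 293T CRE-bla; DMEM + 10% dialyzed FBS, 25 mM HEPES; 18 h pre-incubation; compound 3 h, 37 °C/5% CO2; CellTiter-Glo added after reporter read; luminescence after 30 min RT.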

C=CC(=O)Nc1cc2c(Nc3ccc(F)c(Cl)c3)ncnc2cc1OCCCN1CCOCC1
Potency [1]: inactive
Potency [2]: inactive

CC1=NN(c2ccc(S(=O)(=O)O)cc2)C(=O)C1N=Nc1ccccc1 (stereo not given)
Potency [1]: inactive
Potency [2]: inactive

O=C(O)[C@H](O)[C@@H](O)[C@H](O[C@@H]1O[C@H](CO)[C@H](O)[C@H](O)[C@H]1O)[C@H](O)CO
Potency [1]: inactive
Potency [2]: inactive

Clc1nc(Cl)c(Cl)c(Cl)c1Cl
Potency [1]: inactive
Potency [2]: inactive

CCOC(=O)[C@H](CCc1ccccc1)N[C@@H](C)C(=O)N(CC(=O)O)C1Cc2ccccc2C1
Potency [1]: inactive
Potency [2]: inactive
